According to PubChem BioAssay AID1159577 (Broad Institute, 2015):
Out of some 1,300 compounds screened, about 240 (18%) were called active. Not shown: some 8% with an inconclusive outcome. Only a sample is shown. Results with a measured potency or affinity are listed apart. A number with no mark means an inactive call. How the calls were made is not given here.

Assay: HepG2 cell cytotoxicity, dose response, cytotoxicity control, cherry-picked samples (AID 1159577);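 further: 0% = neutral control wells and -100% = positive control wells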
Settings: HepG2 cytotoxicity counterscreen, plate reader; series mostly up to 19.5 µM; activity change, negative = cytotoxicity: at the top concentration

Point of comparison: O=C(C[C@H]1C[C@@H]2c3cc(NC(=O)Nc4ccccc4)ccc3O[C@@H]2[C@H](CO)O1)NCc1ccccc1, “activity change, negative = cytotoxicity” value -19.7%. Against it:
- CCCNC(=O)N1[C@H](C#N)[C@H](c2ccc(-c3cccnc3)cc2)[C@H]1CO — higher, 15.7%
- COc1ccc2c3c([nH]c2c1)[C@@H](CO)N(Cc1ccccc1)CC31CCN(C(=O)c2cccnc2)CC1 — higher, 1%
- CO[C@H]1CN(C)C(=O)c2cc(NC(C)=O)ccc2OC[C@H](C)N(Cc2ccncc2)C[C@@H]1C — higher, 9.85%
- N#Cc1ccc(-c2ccc(C3[C@@H]4CN(C(=O)C5CC5)C[C@H]3N4)cc2)cc1 (stereo partly specified) — higher, 5.83%
- C[C@H]1CN([C@@H](C)CO)C(=O)c2ccccc2-c2ccccc2CO[C@@H]1CN(C)C(=O)Nc1ccc(-c2ccccc2)cc1 — higher, -2.44%
- COc1ccc2c3c([nH]c2c1)[C@@H](CO)N(Cc1ccccc1F)CC31CCN(C(=O)C2CCOCC2)CC1 — higher, -8.2%
- Cc1ccccc1S(=O)(=O)N(C)C[C@@H]1OCc2ccccc2-c2c(n(C)c3ccccc23)C(=O)N([C@@H](C)CO)C[C@@H]1C — higher, -1.58%
- COCC(=O)N1CC2(C1)CN(Cc1ccccc1F)[C@H](CO)c1[nH]c3cc(OC)ccc3c12 — higher, 12.4%
- CN(C)CC(=O)Nc1ccc2c(c1)[C@@H]1C[C@H](CC(=O)N3CCOCC3)O[C@@H](CO)[C@@H]1O2 — higher, -0.683%
- N#Cc1ccc(-c2ccc([C@@H]3[C@@H]4CN(S(=O)(=O)Cc5ccccc5)C[C@H]3N4)cc2)cc1 — higher, -19.3%
- N#Cc1ccc(-c2ccc([C@@H]3[C@@H](CO)N4C(=O)CN(C(=O)C5CCC5)C[C@@H]34)cc2)cc1 — higher, 10.7%
- CCCC#Cc1ccc2c(c1)O[C@H](CN(C)C(=O)c1ccccc1F)[C@@H](C)CN([C@H](C)CO)S2(=O)=O — higher, 16%
- C/C=C/c1ccc2c(c1)[C@@H]1[C@@H](CCN1S(=O)(=O)c1ccccc1C)[C@H](CO)N2 — higher, 0.386%
- COc1cccc(CNC(=O)c2cc3c(c(-c4cccc(-c5ccncc5)c4)n2)[C@@H](CCO)N([S@](=O)C(C)(C)C)C3)c1 — higher, -14.9%
- C[C@H]1CN([C@@H](C)CO)S(=O)(=O)c2ccc(C#Cc3ccccc3F)cc2O[C@H]1CN(C)C(=O)c1ccc2c(c1)OCO2 — higher, 26.1%
- CCCNC(=O)c1cc2c(c(-c3cccc(-c4cc5ccccc5o4)c3)n1)[C@H](CCO)N(C(=O)NC(C)C)C2 — higher, 26.5%
- O=C(c1ccccc1F)N1CC(=O)N2[C@H](C1)[C@@H](c1ccc(-c3ccc(F)cc3)cc1)[C@@H]2CO — higher, -5.85%
- C/C=C/c1ccc([C@H]2[C@@H](CO)N(CC3CCCC3)C23CN(C(=O)CC2CC2)C3)cc1 — higher, -13.4%
- Cc1ccccc1S(=O)(=O)N1C[C@@H]2N[C@H](C1)C2c1ccc(-c2ccc(C#N)cc2)cc1 (stereo partly specified) — higher, -10.4%
- COc1ccccc1-c1ccc([C@@H]2[C@@H](C#N)N[C@@H]2CO)cc1 — higher, 1.31%
- COc1cccc(CN2[C@@H]3CNC[C@H]2[C@H]3c2ccc(-c3ccccc3OC)cc2)c1 — higher, -3.18%
- CCCC(=O)N1CCC2(CC1)CN(Cc1cccnc1)[C@@H](CO)c1[nH]c3cc(OC)ccc3c12 — higher, 19.9%
- CCC(=O)N1CC2(C1)CN(S(=O)(=O)c1ccccc1)[C@@H](CO)c1[nH]c3cc(OC)ccc3c12 — higher, 23.6%
- COc1ccc(S(=O)(=O)Nc2ccc3c(c2)CC(=O)N([C@H](C)CO)C[C@H](C)[C@H](CN(C)S(=O)(=O)c2ccc(C)cc2)O3)cc1 — higher, 5.57%
- O=C(Nc1ccc(C(F)(F)F)cc1)N1C[C@@H]2N[C@H](C1)C2c1ccc(-c2cccnc2)cc1 (stereo partly specified) — higher, 23.2%
- COc1ccc(-c2ccc(C3[C@H]4CNC[C@@H]3N4C(=O)Nc3ccc(C(F)(F)F)cc3)cc2)cc1 (stereo partly specified) — higher, 7.31%
- COc1cccc(-c2ccc(C3[C@@H]4CN(C(=O)C5CC5)C[C@H]3N4)cc2)c1 (stereo partly specified) — higher, -2.61%
- O=C(c1cnccn1)N1CC(=O)N2[C@@H](CO)[C@@H](c3ccc(C#CCc4ccccc4)cc3)[C@@H]2C1 — higher, 5.35%
- CCC(=O)N1CC2(C1)CN(Cc1cc(F)ccc1F)[C@H](CO)c1[nH]c3cc(OC)ccc3c12 — higher, -5.03%
- CC(C)(C)[S@@](=O)N1Cc2cc(C(=O)N3CCc4ccccc4C3)nc(-c3cccc(-c4ccncc4)c3)c2[C@H]1CCO — higher, 14%
- C[C@H]1CN([C@@H](C)CO)C(=O)CCCn2nncc2CO[C@H]1CN(C)C(=O)Nc1ccc(N2CCCCC2)cc1 — higher, 4.08%
- C[C@@H]1CN([C@H](C)CO)C(=O)c2cc(/C=C/c3ccccc3)cnc2O[C@H]1CN(C)C(=O)NC1CCCCC1 — higher, -16.2%
- CN(C)CC#Cc1ccc([C@@H]2[C@H](CO)N3C(=O)CN(C(=O)Cc4cccnc4)C[C@@H]23)cc1 — higher, -5.53%
- COCC(=O)Nc1ccc2c(c1)C(=O)N(C)C[C@H](OC)[C@H](C)CN(Cc1cccc(F)c1)[C@@H](C)CO2 — higher, 6.07%
- C[C@@H]1CN([C@H](C)CO)C(=O)c2cccc(NC(=O)c3nc4ccccc4s3)c2O[C@H]1CN(C)C(=O)Nc1ccc(C(F)(F)F)cc1 — higher, 24.7%
- CCCNC(=O)N1CCC2(CC1)CN(Cc1ccc(F)cc1)[C@@H](CO)c1[nH]c3cc(OC)ccc3c12 — higher, 12%
- CO[C@@H]1CN(C)C(=O)c2ccc(NC(=O)c3nc4ccccc4s3)cc2OC[C@@H](C)N(Cc2ccccc2)C[C@H]1C — higher, 19.9%
- COc1ccc(-c2ccc(C3[C@H]4CNC[C@@H]3N4S(=O)(=O)c3cccc(OC)c3)cc2)cc1 (stereo partly specified) — higher, 5.57%
- CCC(=O)N1CC2(C1)CN(Cc1cccc(Cl)c1)[C@H](CO)c1[nH]c3cc(OC)ccc3c12 — higher, -13%
- C[C@@H]1CN([C@H](C)CO)C(=O)c2cccc(NS(=O)(=O)c3cccs3)c2O[C@H]1CN(C)Cc1ccc(C(F)(F)F)cc1 — higher, 0.28%
- COc1ccc(C#Cc2ccc3c(c2)O[C@H](CN(C)C(=O)Nc2cccc(OC)c2)[C@H](C)CN([C@@H](C)CO)S3(=O)=O)cc1 — higher, 4.51%
- CC(C)(C)[S@](=O)N1Cc2cc(C(=O)NC3CCC3)nc(-c3cccc(Br)c3)c2[C@@H]1CCO — higher, 15.7%
- COc1ccc(S(=O)(=O)N(C)C[C@@H]2OCc3ccccc3-c3c(n(C)c4ccccc34)C(=O)N([C@@H](C)CO)C[C@@H]2C)cc1 — higher, 3.28%
- COc1ccc2c3c(n(C)c2c1)[C@H](CO)N(C(=O)c1cccc(F)c1)CC31CN(C(=O)c2cccc(F)c2)C1 — higher, 38.5%
- CO[C@@H]1CN(C)C(=O)c2ccc(NC(=O)c3cc(C)on3)cc2OC[C@@H](C)N(S(=O)(=O)c2cccc(C)c2)C[C@H]1C — higher, -12.2%
- CCC(=O)N1CCC2(CC1)CN(Cc1cccc(OC)c1)[C@@H](CO)c1[nH]c3cc(OC)ccc3c12 — lower, -21.1%
- C[C@@H]1CN([C@H](C)CO)C(=O)c2c(c3ccccc3n2C)-c2ccccc2CO[C@@H]1CN(C)C(=O)c1cc(Cl)cc(Cl)c1 — higher, 1.08%
- COc1ccc(CN2C[C@H](C)[C@@H](OC)CN(C)C(=O)c3cc(NC(=O)c4nc5ccccc5s4)ccc3OC[C@@H]2C)cc1 — higher, -2.87%
- CCCNC(=O)Nc1ccc2c(c1)C(=O)N(C)C[C@H](OC)[C@@H](C)CN(C(=O)C1CCOCC1)[C@@H](C)CO2 — higher, 0.908%
- C/C=C/c1ccc2c(c1)[C@H]1[C@H](CCN1S(=O)(=O)c1cccc(F)c1)[C@@H](CO)N2 — higher, -18.7%
- C/C=C/c1ccc2c(c1)[C@H]1[C@H](CCN1C(=O)c1ccc3c(c1)OCO3)[C@H](CO)N2 — higher, 17.9%
- C[C@@H]1CN([C@@H](C)CO)S(=O)(=O)c2ccc(/C=C/c3ccccc3)cc2O[C@H]1CN(C)C(=O)c1ccc2c(c1)OCO2 — higher, -5.77%
- C/C=C/c1ccc(C2[C@H]3CNC[C@@H]2N3Cc2cc(F)ccc2F)cc1 (stereo partly specified) — higher, -9.53%
- C[C@@H]1CN([C@@H](C)CO)C(=O)c2cc(NC(=O)Nc3ccccc3)ccc2O[C@@H]1CN(C)C(=O)Nc1cccc2ccccc12 — higher, 0.484%
- COc1ccc2c3c([nH]c2c1)[C@@H](CO)N(Cc1ccccc1Cl)CC31CCN(C(=O)C2CC2)CC1 — higher, 5.31%
- CCC(=O)N1CC2(C1)CN(Cc1ccc(Cl)cc1)[C@@H](CO)c1[nH]c3cc(OC)ccc3c12 — higher, -17.8%
- C/C=C/c1ccc2c(c1)[C@H]1[C@H](CCN1S(=O)(=O)c1ccccc1C)[C@@H](CO)N2 — higher, 2.08%
- CO[C@@H]1CN(C)C(=O)c2cc(NC(C)=O)ccc2OC[C@@H](C)N(C(=O)Cc2cccnc2)C[C@H]1C — higher, -3.07%
- CCCN1[C@H](CO)[C@H](c2ccc(C3=CCCC3)cc2)[C@H]1CN(C(C)=O)C1CCCC1 — higher, 4.65%
- CCC(=O)N1[C@H](CO)[C@H](c2ccccc2)[C@@H]1CN(CC)C(=O)c1cccc(F)c1 — higher, 6.38%
- CN(C)CC(=O)N1[C@H](CO)[C@H](c2ccc(-c3cccc(C(=O)N(C)C)c3)cc2)[C@@H]1C#N — higher, 9.58%
- C[C@@H]1CN([C@H](C)CO)S(=O)(=O)c2ccc(C3=CCCCC3)cc2O[C@H]1CN(C)C(=O)Cc1ccncc1 — higher, 18%

In the case of CS(=O)(=O)N1[C@H](C#N)[C@H](c2ccccc2-c2ccccc2)[C@H]1CO, the “activity change, negative = cytotoxicity” value is reported as -3.69% [at 18 µM].

Point of comparison: COc1ccccc1CN1C[C@@H]2N[C@H](C1)C2c1ccc(-c2ccncc2)cc1 (stereo partly specified), “activity change, negative = cytotoxicity” value -9.04% [at 21 µM]. Against it:
- Cc1ccc(S(=O)(=O)N(C)C[C@H]2Oc3ccc(NC(=O)c4ccncc4)cc3C(=O)N([C@@H](C)CO)C[C@@H]2C)cc1 — higher, 0.724% [at 21 µM]
- Cc1ccc(S(=O)(=O)N(C)C[C@@H]2OCc3ccccc3-c3c(n(C)c4ccccc34)C(=O)N([C@H](C)CO)C[C@@H]2C)cc1 — higher, -6.32% [at 21 µM]
- N#Cc1ccc(-c2ccc([C@@H]3[C@@H]4CN(Cc5cocn5)C[C@H]3N4)cc2)cc1 — lower, -18.2% [at 21 µM]
- CS(=O)(=O)N1[C@H](C#N)[C@H](c2ccccc2-c2ccc(F)cc2)[C@H]1CO — higher, 0.806% [at 21 µM]
- N#C[C@@H]1[C@H](c2ccccc2C2=CCCCC2)[C@@H](CO)N1C(=O)c1cccc(F)c1 — lower, -10.4% [at 21 µM]
- COc1cc(CN2[C@@H]3CNC[C@H]2C3c2ccc(-c3ccccc3)cc2)cc(OC)c1 (stereo partly specified) — lower, -27.9% [at 21 µM]
